Inconclusive results are not listed. Active and inactive are the calls of the source. How the source made its calls: active means hit-call score of the fitted dose curve at least 0.9, where 1 is the maximum; inconclusive means response in the unintended direction; inactive means score below 0.9.

In the test the test system is SRY-box transcription factor 2 (SOX2) Protein Expression, Deisenroth Lab, SOX2 (gene 6657). The experiment in a line: CCTE_Deisenroth_DEVTOX-GLR_Meso_SOX2: CCTE's DevTox GLR-Meso Assay Evaluation of SRY-box transcription factor 2 (SOX2) Protein Expression, Deisenroth Lab. As for the experimental part:
CCTE_Deisenroth_DEVTOX-GLR_Meso assay is a cell-based, multiplex-readout assay that uses RUES2-GLR, a human pluripotent cell line, with measurements taken at 48 hours after chemical dosing in a 384-well microplateCCTE_Deisenroth_DEVTOX-GLR_Meso_SOX2 is 1 of 4 assay components calculated from the CCTE_Deisenroth_DEVTOX-GLR_Meso assay and it measures an the percentage of cells in an ectoderm state. Using a type of inducible fluorescent protein reporter, gain-of-signal activity can be used to understand changes in gene expression with fluorescent microscopy. The percentage of SOX2+ cells are determined by calculating the number of SOX2+ cells divided by the cell count. To generalize the intended target to other relatable targets, this assay component is annotated to the transcription factor intended target family, where the subfamily is SRY-related HMG-box.Data from the assay component CCTE_Deisenroth_DEVTOX-GLR_Meso_SOX2 was analyzed as 1 assay endpoint. The endpoint is the percent SOX2+ cell population minus the 0.2% DMSO control in the CCTE_Deisenroth_DEVTOX-GLR_Meso assay. Furthermore, this assay endpoint can be referred to as a secondary readout, because this assay has produced multiple assay endpoints where this one serves as a measure of ectoderm differentiation.
All assay protocols are aligned to the DevTox GLR-Endo assay workflow. Cells are seeded into 384-well microplates for 24 hours prior to initiating differentiation in defined media for a total duration of 48 hours. A total of two chemical exposures are administered in 24-hour intervals during the 48-hour differentiation period. At the assay termination point, cells are fixed and stained with a fluorescent dye demarcating the nucleus. High-content imaging is used to acquire brightfield and fluorescent channel images across 5 fields per well. Cell identification and mean biomarker fluorescence intensities are calculated with image analysis software to determine the total cell counts for viability assessment and the biomarker expression frequency for each lineage-dependent assay. A typical experimental design tests a 10-point concentration series (1 nM - 200 uM) for 28 compounds in single technical replicate. Assay plate controls include non-differentiated pluripotent cells (baseline control), lineage-specific differentiated cells (differentiation control), and DMSO solvent exposed differentiated cells (solvent control). Experiments typically comprise a minimum of four experimental replicates (n=4).
With `CN(Cc1cnc2nc(N)nc(N)c2n1)c1ccc(C(=O)N[C@@H](CCC(=O)O)C(=O)O)cc1`, the AC50 – broadly, the midpoint of the concentration-response curve, whichever way the signal moves – was 0.0688 µM (active).

As for `CC1=C(/C=C/C(C)=C/C=C/C(C)=C\C(=O)O)C(C)(C)CCC1`, the AC50 is 18.8 µM (active).

Take `CC(C)(c1ccc(O)cc1)c1ccc(O)cc1`: the AC50 was 56.6 µM (active).

As to `O=C1NS(=O)(=O)c2ccccc21`, the molecule was classed as inactive.

As to `O=c1[nH]cc(F)c(=O)[nH]1`, the AC50 is 19.9 µM (active).

Regarding `O=C1CCC(N2C(=O)c3ccccc3C2=O)C(=O)N1` (stereo not given), the call was inactive.

Take `CCN(CC)CCNC(=O)c1c(C)[nH]c(/C=C2\C(=O)Nc3ccc(F)cc32)c1C`: the AC50 was 0.194 µM (active).

With `CS(=O)(=O)OCCCCOS(C)(=O)=O`, the AC50 is 124 µM (active).

Take `O=C1NC(=O)C(c2ccccc2)(c2ccccc2)N1`: the AC50 is 180 µM (active).

As for `CC(=O)Nc1ccc(O)cc1`, the result was inactive.

For `Nc1nc2ncc(CNc3ccc(C(=O)N[C@@H](CCC(=O)O)C(=O)O)cc3)nc2c(=O)[nH]1`, the call was inactive.

Regarding `CC1=C(/C=C/C(C)=C/C=C/C(C)=C/C(=O)O)C(C)(C)CCC1`, the AC50 is 7.53 µM (active).

As to `CC1(C)S[C@@H]2[C@H](NC(=O)Cc3ccccc3)C(=O)N2[C@H]1C(=O)O`, the outcome was inactive.

For the molecule `CC/C(=C(/CC)c1ccc(O)cc1)c1ccc(O)cc1`, the AC50 was 3.63 µM (active).

In the case of `Nc1cccc2c1C(=O)N(C1CCC(=O)NC1=O)C2=O` (stereo not given), the molecule was classed as inactive.
